ELG1 DNA repair = inhibitors of ELG1-dependent DNA repair in HEK293T cells | HEK293T ELG1-luciferase reporter, luminescence, 16 h; DNA damage induced by 5-fluorouridine | Potency, µM (titrated, usually from 46.1 µM), for the others: at the highest dose activity change, negative = inhibition, hits mostly inhibitors | 2.3% of 330,000 active; note: % is set by controls: 0 for no effect and ±100 for the full control effect; nearly all actives have a fitted effect of over 55% in size
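Step one: seed 2,000 cells per well. Step two: pin-transfer compound or DMSO alongside 5-fluorouridine. Step three: incubate 16 hr, 37 °C, 5% CO2. Step four: add ONE-Glo, wait 30 min, read luminescence.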
Rango complex inh = prevents formation of the Rango-importin beta complex; Potency, µM (titrated, usually from 92.2 µM), inactives show at the highest dose inhibition of complex formation; Rango CFP/YFP FRET sensor + importin beta, 45 min; Q14974; AID 540263; 0.031% of 340,000 active; calls by dose curve;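 note: 0% = DMSO wells and 100% = buffer wells lacking importin beta; nearly all actives have a fitted effect of over 15% in size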
Target sequence (Q14974 whole entry, looked up): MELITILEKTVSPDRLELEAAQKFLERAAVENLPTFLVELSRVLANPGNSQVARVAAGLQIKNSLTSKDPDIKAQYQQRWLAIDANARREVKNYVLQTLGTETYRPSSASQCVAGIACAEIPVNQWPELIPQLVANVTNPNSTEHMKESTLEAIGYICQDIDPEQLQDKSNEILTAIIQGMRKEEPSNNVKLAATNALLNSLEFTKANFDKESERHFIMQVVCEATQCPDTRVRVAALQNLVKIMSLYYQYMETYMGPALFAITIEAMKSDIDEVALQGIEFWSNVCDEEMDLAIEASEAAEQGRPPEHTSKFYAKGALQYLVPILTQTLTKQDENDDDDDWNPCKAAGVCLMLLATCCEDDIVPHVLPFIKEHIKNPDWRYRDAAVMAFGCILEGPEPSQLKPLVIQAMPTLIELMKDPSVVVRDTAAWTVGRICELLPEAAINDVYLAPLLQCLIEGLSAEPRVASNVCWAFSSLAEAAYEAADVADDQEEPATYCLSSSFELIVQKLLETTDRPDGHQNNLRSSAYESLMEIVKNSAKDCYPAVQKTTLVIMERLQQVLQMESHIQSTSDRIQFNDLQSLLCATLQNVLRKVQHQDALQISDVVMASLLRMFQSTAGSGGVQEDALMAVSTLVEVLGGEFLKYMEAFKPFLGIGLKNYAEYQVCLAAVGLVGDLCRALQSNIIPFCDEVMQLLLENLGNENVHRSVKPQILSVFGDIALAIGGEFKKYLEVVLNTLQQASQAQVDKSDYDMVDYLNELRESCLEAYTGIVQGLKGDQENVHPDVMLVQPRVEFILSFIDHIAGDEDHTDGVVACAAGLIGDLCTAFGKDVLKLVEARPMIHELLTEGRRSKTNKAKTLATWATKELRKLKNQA
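FRET biosensor (snurportin 1 IBB flanked by EYFP and cerulean), 50 nM, with compound 5 min, then 0.125 microM importin beta in PBS, 1 mM DTT, 0.02% Tween-20, 0.1% BSA. CFP/YFP ratio read after 45 min at room temperature; pre-read flags interference.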
Tb PFK inh = T. brucei PFK enzyme inhibition; O15648; 0.17% of 330,000 active; T. brucei PFK, ADP-Glo luminescence; AID 485367; Potency, µM (doses to about 57.5 µM), for the others: top-dose activity, negative = inhibition, hits mostly inhibitors;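 note: 0% = uninhibited 1x PFK enzyme wells and -100% = no-enzyme wells; nearly all actives have a fitted effect of over 60% in size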
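Luminescent ADP detection (ADP-Glo, two-step: ATP depletion then ADP-to-ATP conversion for luciferase) reported PFK activity after 45 min room-temperature reaction of 1.25 nM enzyme with 0.5 mM F6P and 0.1 mM ATP at pH 8.0.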
Tb PGK inh = T. brucei PGK inhibition; P07378; PGK/GAPDH coupled, Kinase-Glo luminescence, 60 min; Potency, µM (titrated, usually from 57.5 µM), without a hit: top-dose activity change, negative = inhibition, usual class: inhibitors; AID 602233; 0.043% of 380,000 active; note: % is set by controls: 0 for no effect and ±100 for the full control effect; nearly all actives have a fitted effect of over 60% in size
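Luminescent ATP detection (Kinase-Glo Plus) follows a 60-minute room-temperature incubation, with wells lacking PGK as controls. Buffer: 100 mM TEA (pH 7.6), 5 mM MgCl2, 0.01% Tween-20. Coupling enzyme GAPDH (100 nM final) supplies unstable 1,3-BPG in-well.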
PKM2 act = increases activity of human pyruvate kinase M2; P14618; purified PKM2, Kinase-Glo ATP luminescence, activation; response scale: 0% is enzyme alone, no compound; Potency, µM (titrated, usually from 57.5 µM), for inactives: at the highest dose activation, actives largely listed as activators; 0.34% of 260,000 active; AID 1631; note: % is set by controls: 0 for no effect and ±100 for the full control effect; nearly all actives have a fitted effect of over 55% in size
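Purified hPK-M2 (>95% pure) converted ADP (0.1 mM final) to ATP with 0.5 mM PEP in 50 mM imidazole pH7.2, KCl, MgCl2, Tween 20, BSA; 1 h at room temperature. ATP detected by Kinase-Glo luminescence.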
Rango release inh = inhibition of RanGTP-driven Rango-importin beta dissociation; Potency, µM (top dose mostly 46.1 µM), for inactives: at the top dose activity change, negative = inhibition; 0.071% of 340,000 active; AID 540253; Biochemical FRET Rango-importin beta, RanGTP-induced dissociation; calls by dose curve; note: % of control where 0% means no effect; nearly all actives have a fitted effect of over 45% in size
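Compounds preincubate 5 min with complex of recombinant Rango and importin beta in PBS with 1 mM DTT. Ran (0.6 uM) loaded with 2 mM GTP plus 0.2 uM RCC1 starts dissociation; FRET is recorded 45 min later.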
ELG1 FLuc counter = luciferase inhibition in cell-free luciferin readout for ELG1 hits; Potency, µM (top dose mostly 46.1 µM), for inactives: at the highest dose activity change, negative = inhibition, hits mostly inhibitors; shares compounds with ELG1 DNA repair; cell-free firefly luciferase luminescence counter-screen, ViewLux; AID 624247; 3% of 350 active; note: % is set by controls: 0 for no effect and ±100 for the full control effect
ELG1-Luc inh = inhibits ELG1-dependent DNA repair in HEK293T cells, confirmed. shares compounds with ELG1 DNA repair. HEK293T ELG1-luciferase levels, luminescence; cells co-treated with 5-fluorouridine. Potency, µM (series often up to 46.1 µM), without a hit: at the highest dose activity change, negative = inhibition, most hits filed as inhibitors. 68% of 670 active. AID 624248; note: % is set by controls: 0 for no effect and ±100 for the full control effect; nearly all actives have a fitted effect of over 55% in size
ELG1-Luc MMS = MMS-stimulated human ELG1 repair inhibition, confirmed. shares compounds with ELG1 DNA repair. HEK293T luciferase-tagged ELG1 level, MMS stimulated. Potency, µM (titrated, usually from 46.1 µM), for the others: at the highest dose activity change, negative = inhibition, hits mostly inhibitors. 53% of 670 active. AID 624249; note: % is set by controls: 0 for no effect and ±100 for the full control effect; nearly all actives have a fitted effect of over 60% in size
ELG1 5-FU = confirmation of ELG1 repair inhibitors: viability with 5FU; shares compounds with ELG1 DNA repair; cell viability with 5-FU, ELG1-dependent repair; Potency, µM (doses to about 46.1 µM), inactives show at the top dose activity change, negative = viability loss, actives largely listed as cytotoxic; 670 tested, under 10 active; AID 624250;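 note: ELG1-luc HEK293T cells cotreated with 5-fluorouridine at 10 µM final; viability measured 16 h after compound addition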
ELG1 MMS viab = confirmation of ELG1 repair inhibitors: viability with MMS | Cell viability with MMS, ELG1-dependent DNA repair | Potency, µM (top dose mostly 46.1 µM), for the others: top-dose activity change, negative = viability loss, most hits filed as cytotoxic | 33% of 670 active | shares compounds with ELG1 DNA repair;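 note: ELG1-luc HEK293T cells co-treated with 10 µM MMS; viability read 16 h after compound addition; % is set by controls: 0 for no effect and ±100 for the full control effect; nearly all actives have a fitted effect of over 60% in size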
ELG1 unstim viab = counter-screen for ELG1 repair inhibitors: unstimulated cell viability | shares compounds with ELG1 DNA repair | cell viability counter-screen, unstimulated, luminescence | Potency, µM (doses to about 45.9 µM), inactives show top-dose activity change, negative = loss of viability, hits mostly cytotoxic | AID 624252 | 8% of 900 active;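 note: compound exposure lasted 16 hours before reading; % is set by controls: 0 for no effect and ±100 for the full control effect; nearly all actives have a fitted effect of over 55% in size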
FLuc enzyme = inhibits purified firefly luciferase, counter-screen for ELG1 hits. Potency, µM (titrated, usually from 57.5 µM), for the others: at the highest dose activity, negative = inhibition, most hits filed as inhibitors. AID 624253. purified firefly luciferase, luminescence counter-screen. 10% of 350 active. shares compounds with ELG1 DNA repair; note: % is set by controls: 0 for no effect and ±100 for the full control effect
* hit, by the source's call; i = inactive; ? = inconclusive; nt = no result given. Shown are actives, neighbours in structure and some others; about 2.4% of the full set was active somewhere. Unless noted, calls come from the whole dose curve; as a rule, active = well fitted curve in the direction sought with a large enough effect; inconclusive = small, poorly fitted or top-dose-only effect, or another doubt; inactive = no such curve, though single readings can be large; an effect the other way counts as inactive or inconclusive. Potency is the fitted concentration of half-maximal effect.

SMILES	ELG1 DNA repair	Rango complex inh	Tb PFK inh	Tb PGK inh	PKM2 act	Rango release inh	ELG1-Luc inh	ELG1-Luc MMS	ELG1 5-FU	ELG1 MMS viab	ELG1 unstim viab	others
CCOc1ccc(C(=O)OCC(=O)N2CC(C)OC(C)C2)cc1OCC (stereo not drawn)	9%	-1%	0%	-7%	-1%	-13%	nt	nt	nt	nt	nt
COc1ccc(NS(=O)(=O)c2cccc(C(=O)OCC(=O)N3CCN(c4ccc(OC)cc4)CC3)c2)cc1	4.6µM*	-2%	0%	0%	nt	8%	?	7.9µM*	-7%	7.9µM*	?
O=C(Nc1ccc(NC(=O)c2ccc(Cl)c(S(=O)(=O)N3CCOCC3)c2)cc1)c1ccccc1	?	-3%	-6%	-10%	-5%	-11%	nt	nt	nt	nt	nt
Cc1ccccc1Cn1c2ccccc2c2cnn(CC(=O)NCCCc3ccccc3)c(=O)c21	nt	nt	nt	i	nt	nt	nt	nt	nt	nt	nt
CCc1nc(CN2CCN(c3ccc(C(F)(F)F)cn3)CC2)c(C)[nH]1	?	0%	0%	i	-3%	25%	?	3.1µM*	-3%	4.4µM*	?
O=C(CSc1nnc(-c2cccc(Cl)c2)o1)Nc1ccc2c(c1)OCCO2	?	-3%	0%	-8%	-19%	9%	nt	nt	nt	nt	-1%
O=C(Nc1ccc(S(=O)(=O)N2CCOCC2)cc1)c1ccc([N+](=O)[O-])s1	2.6µM*	-3%	0%	3%	nt	-12%	2µM*	3.5µM*	?	4.4µM*	?
COc1ccc(C)cc1NC(=O)CN1CCN(S(=O)(=O)c2ccc3ccccc3c2)CC1	-9%	4%	-14%	-8%	nt	-6%	nt	nt	nt	nt	nt
Cc1occc1-c1nnc(SCC(=O)c2ccc(Cl)cc2)n1C	0%	1%	10%	-3%	9%	10%	nt	nt	nt	nt	nt
Cc1ccc(NS(=O)(=O)c2cccc(C(=O)NCC(c3ccc(F)cc3)N3CCOCC3)c2)cc1 (stereo not drawn)	?	-1%	-16%	-7%	nt	6%	nt	nt	nt	nt	nt
COc1cccc(/C=C2/NC(=O)N(CC(=O)Nc3ccc(C)cc3)C2=O)c1OCc1cccc(C(=O)O)c1	11%	?	2%	-18%	nt	-7%	nt	nt	nt	nt	nt
CC(=O)c1cc(F)ccc1OCC(=O)Nc1ccc2c(c1)OCO2	?	0%	-1%	-6%	nt	15%	nt	nt	nt	nt	-9%
COc1ccc(/C=N/n2c(N)c(S(=O)(=O)c3cccs3)c3nc4ccccc4nc32)cc1OC	2.6µM*	3%	-1%	i	4%	-2%	3.1µM*	16%	?	-1%	-5%
O=c1c2ccccc2sn1-c1cccc(Cl)c1	nt	nt	nt	i	nt	nt	nt	nt	nt	nt	nt
CN(C)c1ccc(C(=O)OCC(=O)c2ccc[nH]2)cc1	?	5%	2%	5%	nt	5%	nt	nt	nt	nt	-11%
O=C(C1CCCN(c2ncnc3c2nc2n3CCCCC2)C1)N1CCN(c2ccccc2F)CC1 (stereo not drawn)	9.2µM*	5%	-4%	3%	nt	25%	11µM*	25µM*	-7%	-8%	?	ELG1 FLuc counter=-7%;FLuc enzyme=-5%
Cn1c(=O)c2c(nc(NC(Cc3ccccc3)C(=O)O)n2Cc2ccccc2)n(C)c1=O (stereo not drawn)	-22%	?	1%	0%	3%	-15%	?	-12%	8%	-4%	-4%	ELG1 FLuc counter=0%;FLuc enzyme=-3%
Cc1cc(C)c(C#N)c(SCC(=O)Nc2cc(C)on2)n1	?	-3%	-2%	6%	nt	-18%	nt	nt	nt	nt	-4%
CCOc1cc(/C=N\Nc2nc(Nc3ccccc3)nc(N3CCOCC3)n2)ccc1OC(=O)c1ccco1	2.3µM*	1%	10%	0%	-1%	9%	1.6µM*	?	?	?	?
C=CCSc1nc2c(N)ncnc2n1C1OC(CO)C(O)C1O (stereo not drawn)	nt	nt	nt	-12%	nt	nt	nt	nt	nt	nt	nt
COc1cc(-c2noc(C)c2/C=C/c2cccc([N+](=O)[O-])c2)cc(OC)c1OC	2.6µM*	3%	4%	i	-5%	-2%	2µM*	7.1µM*	?	?	?
NS(=O)(=O)c1ccc(CCNC(=O)c2cc(-c3cccs3)nc3ccccc23)cc1	?	1%	15%	11%	13%	-10%	nt	nt	nt	nt	nt
COc1cc(OC)c2c(-c3cccc(-c4ccc(OC)c(OC)c4)c3)cc(=O)oc2c1	?	-5%	0%	-1%	nt	-6%	nt	nt	nt	nt	nt
CCN(CC)S(=O)(=O)c1ccc2[nH]c(=O)cc(C(=O)Nc3ccccc3N3CCCC3)c2c1	-13%	2%	2%	-2%	2%	1%	nt	nt	nt	nt	nt
Cc1ccc(S(=O)(=O)NCCc2nnc3ccc(SCC(=O)Nc4nc5ccccc5s4)nn23)cc1	-3%	nt	-3%	nt	3%	nt	-2%	4%	0%	2%	0%	ELG1 FLuc counter=?;FLuc enzyme=-5%

Screens (PubChem)
